# Data published in the supplement of paper PMC3342239.
# Tested on: Saccharomyces cerevisiae
# Experiment: fraction of cells in G1 phase (DNA content, flow cytometry); higher = more cells with unreplicated DNA (G1 delay)
# Details: temperature: 30 C; YPD; JTY2953 pdr5 snq2 (sensitized); drug added to: cultures diluted from stationary phase; 6-7 h
# How it was run: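 Overnight cultures of sensitized JTY2953 were diluted 1∶200 into drug at a final 20 µg/ml and fixed after 6–7 h, and further runs treated dividing JTY2953 or BY4741, fixing them 6 h and 4.33 h later respectively. All growth used YPD at 30°C with S. cerevisiae and library drugs. After ethanol fixation and SYTOX Green staining, flow cytometry recorded 10,000 events. The G1 fraction equals the Dean-Jett-Fox G1 peak area over the G1 plus G2/M areas.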
row,Compound,fraction of cells in G1 phase
1,Cc1cc2c(OCC(CNC(C)(C)C)OC(=O)c3ccccc3)cccc2[nH]1 (stereo unspecified) [Bopindolol malonate] (52.5636 µM),0.517
2,C[N+](C)(C)CCOC(=O)CCC(=O)OCC[N+](C)(C)C [Succinylcholine] (68.8691 µM),0.467
3,Cc1onc(-c2ccccc2)c1C(=O)N[C@@H]1C(=O)N2[C@@H]1SC(C)(C)[C@@H]2C(=O)O [Oxacillin sodium monohydrate] (49.9455 µM),0.486
4,O=C(O)CCCc1ccccc1 [Sodium phenylbutyrate] (107.418 µM),0.491
5,O=c1[nH]c(=O)n(C2CCCO2)cc1F (stereo unspecified) [Ftorafur] (99.9146 µM),0.512
6,C[C@H]1O[C@@H](n2cc(F)c(=O)[nH]c2=O)[C@H](O)[C@@H]1O [Doxifluridine] (81.2358 µM),0.479
